Reference: PubChem BioAssay AID861 (The Scripps Research Institute Molecular Screening Center, 2007)
Screen size: about 200,000 compounds; about 360 (0.18%) were called active. Many of the other results were omitted from the sample, so actives are more common in it than they were. Unmarked numbers belong to inactive results. No stated cut-off is given here; in the data, active means inhibition above about 25%; inactive means the rest.

Each molecule was assayed against Toll-like receptor 4 (Homo sapiens) + Myeloid differentiation primary response protein MyD88 (Homo sapiens) (UniProt O00206+Q99836) (assay: inhibitors of TLR4-MyD88 association in cells, primary screen, cell-based, HeLa CL3-4, BLA complementation, FRET ratio (AID 861;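 further: 0% = vehicle and 100% = reference inhibitor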)). Conditions: HeLa CL3-4 TLR4/MyD88 BLA complementation, at 8.4 µM, active compounds read high.
Toll-like receptor 4 (Homo sapiens) + Myeloid differentiation primary response protein MyD88 (Homo sapiens), sequence (O00206 whole entry, looked up): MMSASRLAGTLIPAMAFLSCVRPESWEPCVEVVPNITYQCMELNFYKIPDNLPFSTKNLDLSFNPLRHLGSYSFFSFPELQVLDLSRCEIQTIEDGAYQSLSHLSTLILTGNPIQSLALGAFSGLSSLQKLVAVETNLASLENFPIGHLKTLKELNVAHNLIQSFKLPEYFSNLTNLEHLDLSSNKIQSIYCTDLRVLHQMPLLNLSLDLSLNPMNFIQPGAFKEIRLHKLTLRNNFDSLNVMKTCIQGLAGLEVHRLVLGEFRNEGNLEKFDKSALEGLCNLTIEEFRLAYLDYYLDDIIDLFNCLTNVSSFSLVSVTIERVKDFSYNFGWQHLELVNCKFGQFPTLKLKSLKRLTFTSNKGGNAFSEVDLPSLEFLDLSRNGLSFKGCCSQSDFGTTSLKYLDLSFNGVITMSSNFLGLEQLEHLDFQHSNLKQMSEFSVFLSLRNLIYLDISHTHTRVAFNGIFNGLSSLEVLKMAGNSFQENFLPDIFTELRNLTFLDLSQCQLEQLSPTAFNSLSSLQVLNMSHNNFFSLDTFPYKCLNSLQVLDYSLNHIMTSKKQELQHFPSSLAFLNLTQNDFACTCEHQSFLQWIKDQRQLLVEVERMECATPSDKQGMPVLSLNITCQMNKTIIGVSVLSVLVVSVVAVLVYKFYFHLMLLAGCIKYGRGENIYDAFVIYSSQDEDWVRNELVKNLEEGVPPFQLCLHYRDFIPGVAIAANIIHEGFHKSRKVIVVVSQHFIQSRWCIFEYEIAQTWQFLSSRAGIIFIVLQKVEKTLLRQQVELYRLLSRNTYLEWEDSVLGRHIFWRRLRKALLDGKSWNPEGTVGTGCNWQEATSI
Toll-like receptor 4 (Homo sapiens) + Myeloid differentiation primary response protein MyD88 (Homo sapiens), sequence (Q99836 whole entry, looked up): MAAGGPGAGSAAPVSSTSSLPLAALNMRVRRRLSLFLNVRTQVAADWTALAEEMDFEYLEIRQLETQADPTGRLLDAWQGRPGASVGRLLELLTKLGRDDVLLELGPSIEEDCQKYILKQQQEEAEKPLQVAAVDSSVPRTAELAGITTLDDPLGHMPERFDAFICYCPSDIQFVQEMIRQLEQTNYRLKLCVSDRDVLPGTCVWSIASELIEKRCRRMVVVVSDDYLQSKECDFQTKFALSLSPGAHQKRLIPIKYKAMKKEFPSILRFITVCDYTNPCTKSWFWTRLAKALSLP
Work on `CC1CCN(c2ccc([N+](=O)[O-])cc2C(N)=O)CC1` yielded an inhibition of 12.4%.
Work on `O=C1CC(c2ccccc2)=NN1c1ccc([N+](=O)[O-])cc1` yielded an inhibition of 7.06%.
`COc1ccc(C2CC(c3cccs3)=NN2c2ccccc2)cc1` (configuration not stated) gave an inhibition of 0.51%.
`O=c1c2cc3c(=O)n(CC4CCCO4)c(=O)c3cc2c(=O)n1CC1CCCO1` (configuration not stated) showed an inhibition of 0.88%.
Work on `Cc1ccc(C)c(NC(=O)CCC(=O)N/N=C2/CC(=O)CC(C)(C)C2)c1` yielded an inhibition of 6.45%.
In the case of `CCOC(=O)CSc1nc(C)cc2c1C(=O)OC2`, the inhibition is reported as 8.27%.
Molecule `COc1cc(/C=N/O)ccc1OCc1ccc([N+](=O)[O-])cc1` has an inhibition of -3.68%.
`CC1CCN(C(=S)c2cccc(O)c2)CC1` gave an inhibition of -6.27%.
Molecule `CCOc1ccc(NC(=O)CN(C)CC(=O)NC(C)c2ccccc2)cc1OCC` (configuration not stated) has an inhibition of -3.92%.
With `O=C1c2cccc3c([N+](=O)[O-])ccc(c23)C(=O)N1CC1CCCO1` (configuration not stated) the inhibition was 84.1% (active).
`CN(c1ccccc1)c1nc(N)c([N+](=O)[O-])c(NCc2ccco2)n1` showed an inhibition of -1.5%.
`Fc1cccc2ncnc(OCc3ccccc3)c12` showed an inhibition of -8.75%.
`O=C(CNC1CCCCC1)NCC1(c2ccccc2)CCCC1` gave an inhibition of -4.02%.
With `CC(=O)Nc1ccc(C(=O)CSc2nc3ccc(C)cc3[nH]2)cc1` the inhibition was 5.15%.
`Cc1cc(/C=N/NC(=O)CC2(C)OCCO2)c(C)n1-c1ccc(Cl)c(Cl)c1` showed an inhibition of -8.27%.
`COc1ccc(C2OCC3(CO2)SC(=O)NC3=O)cc1OC` (configuration not stated) was tested, and the inhibition was 6.58%.
For `COc1ccccc1CC(=O)Nc1ccc(F)cc1F`, the inhibition was -14.3%.
For `Oc1ccccc1C=NC1CCCCC1N=Cc1ccccc1O` (configuration not stated), the inhibition was -2.31%.
`COc1ccc(F)c(-c2nc(CN3CCC(c4ccccc4)CC3)c(C)o2)c1` showed an inhibition of -6.39%.
`N#CC1(NC(=O)COc2ccc3oc4ccccc4c3c2)CCCCC1` gave an inhibition of -7.56%.
`Cc1ccc(NC(=O)c2ccccn2)cc1S(=O)(=O)N1CCOCC1` was tested, and the inhibition was -12.9%.
`Cc1ccc2[nH]c(=O)c(CN3CCCCC3)c(-c3ccccc3)c2c1` was tested, and the inhibition was 16.6%.
With `CC(=O)c1c(C)[nH]c(C(=O)OCC(=O)Nc2sc3c(c2C#N)CCCC3)c1C` the inhibition was -2.59%.
`Cc1nc2ccccc2n1CC(=O)N/N=C/c1cccs1` was tested, and the inhibition was -1.34%.
`CSCCC(NS(=O)(=O)c1ccc2c(c1)oc(=O)n2C)C(=O)NC1CCCc2ccccc21` (configuration not stated) gave an inhibition of 7.47%.
`COc1ccc(/C=C2/C(=O)OCc3cc(OC)c(OC)cc32)c(OC)c1` gave an inhibition of -8.99%.
Molecule `C/C=C/c1ccc(OCCOc2ccc(C=O)cc2OC)c(OC)c1` has an inhibition of -6.21%.
